From the supplement of paper PMC10720658
± gives the standard deviation of the averaged measurements.

System: AEK1 (Tb927.3.2440)
Experiment: percent reduction in TR-FRET probe signal relative to DMSO control; higher = stronger displacement of ATP-site probe (binding)
Conditions: 1 µM; incubation time 1 h

Structure (SMILES)	percent reduction in TR-FRET probe signal [%]
Cl.NC(=O)c1cnc(N[C@@H]2CCCC[C@@H]2N)nc1Nc1cccc(-n2nccn2)c1	-0.93 ± 1.4
COc1cc(Nc2nc3ccccc3nc2NS(=O)(=O)c2ccc(NC(=O)c3ccc(C)c(OC)c3)cc2)cc(OC)c1	18.9 ± 14
C[C@H](Nc1ncnc2[nH]cnc12)c1cc2ccc(F)cc2nc1-c1ccccn1	-3.52 ± 7.7
Cc1cc2c(F)c(Oc3ncnn4cc(OC[C@@H](C)O)c(C)c34)ccc2[nH]1	20.2 ± 15
Cc1cnc(Nc2ccc(OCCN3CCCC3)cc2)nc1Nc1cccc(S(=O)(=O)NC(C)(C)C)c1	31.6 ± 15
CN(c1ncccc1CNc1nc(Nc2ccc3c(c2)CC(=O)N3)ncc1C(F)(F)F)S(C)(=O)=O	46.8 ± 0.66
Cc1cc(N2CCOCC2)cc2[nH]c(-c3c(NC[C@@H](O)c4cccc(Cl)c4)cc[nH]c3=O)nc12	21.7 ± 13
COc1ccc(CNC(=O)Nc2ncc([N+](=O)[O-])s2)cc1	-3.27 ± 4.3
O=C(c1ccc(F)c(F)c1Nc1ccc(I)cc1F)N1CC(O)([C@@H]2CCCCN2)C1 [Cobimetinib (GDC-0973, RG7420)]	2.36 ± 13
CCCCCCCCc1ccc(CCC(N)(CO)CO)cc1.Cl [Fingolimod (FTY720) HCl]	-8.59 ± 6.3
Cl.N=C(N)NC(=N)NCCc1ccccc1 [Phenformin HCl]	12.1 ± 8.3
Cc1cnc(NC(=O)Nc2cc(Br)c(C)cc2OC[C@@H]2CNCCO2)cn1	9.29 ± 6.3
Cc1c[nH]c(-c2cnc(NCCNc3ccc(C#N)cn3)nc2-c2ccc(Cl)cc2Cl)n1.Cl	-2.62 ± 8.5
Cc1nc(Nc2ncc(C(=O)Nc3c(C)cccc3Cl)s2)cc(N2CCN(CCO)CC2)n1 [Dasatinib]	10.6 ± 19
Cc1ccc(NC(=O)c2cccc(N(C)C)c2)cc1NC(=O)c1ccc(O)cc1	-8.68 ± 4
C[C@]1(O)C[C@@H](c2nc(-c3ccc4ccc(-c5ccccc5)nc4c3)c3c(N)nccn32)C1 [OSI-906 (Linsitinib)]	-6.09 ± 6
CO[C@@H](C(=O)N1Cc2[nH]nc(NC(=O)c3ccc(N4CCN(C)CC4)cc3)c2C1)c1ccccc1	24.2 ± 6.1

Structure (SMILES)	percent reduction in TR-FRET probe signal [%]
Cc1c[nH]c2nc(Nc3ccc(N4CCN(C)CC4)c(F)c3)nc(-c3cccc(CC#N)c3)c12	56.3 ± 2
CC(C)(C)c1ccc(S(=O)(=O)/C=C/C#N)cc1	-17 ± 7.6
O=C(NCCCNc1nc(Nc2cccc(NC(=O)N3CCCC3)c2)ncc1I)c1cccs1	-0.457 ± 1.2
Cc1cc(Nc2cc(N3CCN(C)CC3)nc(/C=C/c3ccccc3)n2)n[nH]1	20.9 ± 12
CO[C@H]1C[C@@H]2CC[C@@H](C)[C@@](O)(O2)C(=O)C(=O)N2CCCC[C@H]2C(=O)O[C@H]([C@H](C)C[C@@H]2CC[C@H](n3cnnn3)[C@H](OC)C2)CC(=O)[C@H](C)/C=C(\C)[C@@H](O)[C@@H](OC)C(=O)[C@H](C)C[C@H](C)/C=C/C=C/C=C/1C [Zotarolimus(ABT-578)]	-16.6 ± 5
CCC(=O)Nc1cccc(Oc2nc(Nc3ccc(N4CCN(C)CC4)cc3OC)ncc2Cl)c1	-15.7 ± 6.4
Cc1ccc(NC(=O)c2ccc(CN3CCN(C)CC3)cc2)cc1Nc1nc(-c2cccnc2)cs1 [Masitinib (AB1010)]	-4.2 ± 7
Cc1cc(Nc2nc(N[C@@H](C)c3ccc(F)cc3)c(C#N)cc2F)n[nH]1	56.3 ± 7.3
Cn1cnc2c(F)c(Nc3ccc(Br)cc3F)c(C(=O)NOCCO)cc21	-1.44 ± 2.7
Cn1c(=O)c(F)c(Nc2ccc(I)cc2F)c2c(=O)n(C[C@@H](O)CO)cnc21	10.1 ± 14
COc1ccc(F)c(F)c1C(=O)c1cnc(NC2CCN(S(C)(=O)=O)CC2)nc1N	4.07 ± 8.4
CCC[C@H](NC(=O)/C(C#N)=C/c1cccc(Br)n1)c1ccccc1 [Degrasyn (WP1130)]	2.37 ± 17
C=CC(=O)Nc1ccc(CN2C(=O)N(c3cc(OC)cc(OC)c3)Cc3cnc(Nc4ccc(N5CCN(C)CC5)cc4)nc32)cc1	4.12 ± 14
NC1(Cc2ccc(Cl)cc2)CCN(c2ncnc3[nH]ccc23)CC1	2.05 ± 3.4
COc1cc(N2CCC(N)CC2)ccc1Nc1ncc(Cl)c(-c2c[nH]c3ccccc23)n1	7.47 ± 4.6
N#CC[C@@H](C1CCCC1)n1cc(-c2ncnc3[nH]ccc23)cn1	19.4 ± 9.1
